Screening results deposited in PubChem by several laboratories.
SMARCA2 activ = activators of SMARCA2 function; MG213 cells, MMTV-luciferase reporter, dexamethasone, overnight; activation, % at 9.1 µM; 370,000 compounds, 1% hits; AID 652017; in the data active means activation above about 7.8%;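 further: 0% = vehicle wells and 100% = reference activator wells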
GAA850 FXN act = increases GAA850 frataxin promoter reporter activity; activation, % at 6 µM; 360,000 compounds, 0.56% hits; HEK293 lucGAA850 FXN promoter luciferase reporter, 24 h; percent of 10 µM SAHA response;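 active means activation above the average of all compounds screened plus 3 SD, cutoff fixed separately per campaign, cut at about 7.5% in these data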;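 further: 0% = DMSO wells and 100% = 10 µM SAHA wells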
FAS-TE inh = blocks the thioesterase domain of human fatty acid synthase; 360,000 compounds, 0.67% hits; AID 602261; inhibition, % at 15 µM; recombinant FAS-TE, OMFH fluorogenic substrate, fluorescence endpoint;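 active means compounds whose normalised, plate-corrected inhibition of enzyme fluorescence in the single-dose primary screen is 50% or more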;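 further: 0% = DMSO with enzyme and 100% = substrate without enzyme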
Target sequence (P49327 whole entry, looked up, the tested form may be a part): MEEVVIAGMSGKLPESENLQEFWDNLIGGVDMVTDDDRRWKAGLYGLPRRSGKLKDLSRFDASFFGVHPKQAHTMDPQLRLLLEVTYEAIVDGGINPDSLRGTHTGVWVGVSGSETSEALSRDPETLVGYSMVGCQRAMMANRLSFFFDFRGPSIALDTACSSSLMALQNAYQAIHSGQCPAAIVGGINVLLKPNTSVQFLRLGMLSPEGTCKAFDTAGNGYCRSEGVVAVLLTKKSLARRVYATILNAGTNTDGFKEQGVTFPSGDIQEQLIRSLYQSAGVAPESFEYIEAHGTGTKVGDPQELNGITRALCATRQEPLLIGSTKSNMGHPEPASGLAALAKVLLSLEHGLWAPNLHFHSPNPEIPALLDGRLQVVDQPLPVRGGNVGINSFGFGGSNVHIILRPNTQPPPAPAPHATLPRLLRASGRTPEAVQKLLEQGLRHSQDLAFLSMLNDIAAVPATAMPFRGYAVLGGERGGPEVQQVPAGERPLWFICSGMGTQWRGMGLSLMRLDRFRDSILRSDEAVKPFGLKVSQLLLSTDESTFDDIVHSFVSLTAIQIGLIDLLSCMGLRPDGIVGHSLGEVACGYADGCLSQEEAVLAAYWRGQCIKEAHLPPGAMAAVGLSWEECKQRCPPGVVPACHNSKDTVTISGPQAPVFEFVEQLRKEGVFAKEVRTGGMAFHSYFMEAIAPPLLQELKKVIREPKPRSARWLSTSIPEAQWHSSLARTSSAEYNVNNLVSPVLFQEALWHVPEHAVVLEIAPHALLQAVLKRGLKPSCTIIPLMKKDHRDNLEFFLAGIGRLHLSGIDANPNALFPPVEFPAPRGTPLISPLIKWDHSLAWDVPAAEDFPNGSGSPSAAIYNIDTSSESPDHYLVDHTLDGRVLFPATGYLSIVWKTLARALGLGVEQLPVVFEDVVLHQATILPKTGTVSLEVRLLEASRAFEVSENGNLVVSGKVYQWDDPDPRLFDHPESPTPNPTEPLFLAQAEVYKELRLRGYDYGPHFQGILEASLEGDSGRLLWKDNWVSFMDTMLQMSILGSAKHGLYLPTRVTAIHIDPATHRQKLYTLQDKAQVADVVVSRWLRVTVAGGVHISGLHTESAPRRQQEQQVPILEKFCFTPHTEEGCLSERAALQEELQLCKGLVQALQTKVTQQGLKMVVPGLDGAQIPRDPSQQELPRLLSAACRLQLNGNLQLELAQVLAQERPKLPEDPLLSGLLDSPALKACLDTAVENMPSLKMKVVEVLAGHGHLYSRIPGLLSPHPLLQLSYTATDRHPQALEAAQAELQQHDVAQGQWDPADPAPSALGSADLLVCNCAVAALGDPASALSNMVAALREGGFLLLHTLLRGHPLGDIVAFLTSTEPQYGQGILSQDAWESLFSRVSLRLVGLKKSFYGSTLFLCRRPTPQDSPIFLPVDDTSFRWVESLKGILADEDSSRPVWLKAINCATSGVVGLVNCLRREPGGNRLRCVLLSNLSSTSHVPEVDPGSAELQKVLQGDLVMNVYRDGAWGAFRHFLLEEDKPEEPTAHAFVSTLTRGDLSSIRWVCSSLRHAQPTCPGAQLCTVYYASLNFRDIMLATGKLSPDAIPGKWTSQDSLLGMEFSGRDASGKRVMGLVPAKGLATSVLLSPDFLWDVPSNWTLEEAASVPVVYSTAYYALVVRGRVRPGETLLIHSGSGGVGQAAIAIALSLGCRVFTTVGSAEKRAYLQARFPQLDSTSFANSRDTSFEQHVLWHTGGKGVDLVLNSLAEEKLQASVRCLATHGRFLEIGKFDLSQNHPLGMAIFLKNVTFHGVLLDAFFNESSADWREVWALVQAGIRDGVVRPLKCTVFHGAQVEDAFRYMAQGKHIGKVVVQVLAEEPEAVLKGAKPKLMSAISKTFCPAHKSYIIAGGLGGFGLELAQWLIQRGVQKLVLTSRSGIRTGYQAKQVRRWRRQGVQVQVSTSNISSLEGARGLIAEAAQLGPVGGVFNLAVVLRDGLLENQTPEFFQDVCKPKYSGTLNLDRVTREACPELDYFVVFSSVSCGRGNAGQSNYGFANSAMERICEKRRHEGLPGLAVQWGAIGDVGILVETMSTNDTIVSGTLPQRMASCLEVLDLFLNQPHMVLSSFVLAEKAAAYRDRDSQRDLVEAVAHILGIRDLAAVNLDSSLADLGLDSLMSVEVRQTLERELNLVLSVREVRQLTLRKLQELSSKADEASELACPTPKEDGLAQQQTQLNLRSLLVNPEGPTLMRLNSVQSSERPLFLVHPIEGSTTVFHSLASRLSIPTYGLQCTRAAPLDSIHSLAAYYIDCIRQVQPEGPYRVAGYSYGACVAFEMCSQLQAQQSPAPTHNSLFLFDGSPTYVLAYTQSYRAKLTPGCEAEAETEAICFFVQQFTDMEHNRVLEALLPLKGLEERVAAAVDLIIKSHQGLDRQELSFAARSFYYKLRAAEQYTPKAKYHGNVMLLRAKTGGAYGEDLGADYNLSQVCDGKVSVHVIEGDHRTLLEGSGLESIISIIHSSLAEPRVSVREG
KLK7 zymogen act = activators of human kallikrein-7 zymogen; P49862; purified proKLK7, EDANS-DABCYL substrate fluorescence; 100% is mature enzyme control, 0% vehicle; activation, % at 7 µM; 370,000 compounds, 0.9% hits; AID 652039;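 active means activation above the mean of all tested compounds plus 3 SD, computed per campaign excluding outliers beyond control limits, cut at about 13% in these data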
GAA30 counter = counter-screen for GAA850 frataxin promoter activators: GAA30 promoter activation; shares compounds with GAA850 FXN act; HEK293 lucGAA30 FXN promoter luciferase, 24 h; DMSO = 0%, 5 µM ipriflavone = 100%; activation, % at 6 µM; 1,900 compounds, 66% hits;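 active means mean activation above the mean of solvent-only control wells plus 3 SD, cut at about 22% in these data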;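 further: counterscreen of GAA850 promoter hits where activity marks nonselective or luminescence artifacts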
GAA850 confirm = confirmation of GAA850 frataxin (FXN) promoter activators; shares compounds with GAA850 FXN act; HEK293 lucGAA850 FXN promoter luciferase reporter, 24 h; 100% = activation by SAHA; activation, % at 6 µM; 1,900 compounds, 86% hits;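 active means mean activation above a set limit taken from the primary screen, cut at about 8% in these data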;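 further: 0% = DMSO wells and 100% = 10 µM SAHA wells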
* = called active by the depositor; · = not tested or not shown. Shown are actives, neighbours in structure and some others; about 2.9% of the full set was active somewhere.

SMILES	SMARCA2 activ	GAA850 FXN act	FAS-TE inh	KLK7 zymogen act	GAA30 counter	GAA850 confirm
CC1(C)CC(=O)C=C(c2cccc3c2oc2ccccc23)C1	1	9.6*	30	-3	61*	26*
COc1ccc(Cl)cc1CC1(C)C(=O)Nc2ccc(S(=O)(=O)NC3CCCCC3)cc21 (stereo unspecified)	-6	16*	21	0	9	13*
O=C(CCCCCCC(=O)Nc1ccccc1)NO	-2	88*	-8	0	61*	97*
c1ccc2c(-c3nc4ccccc4[nH]3)cccc2c1	3	-4	-4	-11	·	·
Cc1ccc(C(=O)OCc2c(C)noc2C)cc1NC(=O)c1ccco1	-3	3	-4	0	·	·
CCOc1ccc(C(C)=O)cc1COC(=O)c1ccccc1C(=O)N(C)Cc1ccccc1	-1	9.5*	14	1	16	15*
Cc1c(C=O)c2cc(OCc3ccccc3)ccc2n1C	0	7.7*	9	0	105*	32*
Cc1cc2nc3ccc(N(C)C)cc3nc2cc1N	7	7.8*	-9	7	119*	34*
COc1cc(/C=C/C(=O)O)ccc1O	-2	16*	-1	-4	3	7
Cc1ccc(C)c(-c2ccc(=O)n(Cc3cccc(Br)c3)n2)c1	-1	8.3*	24	0	11	6
COc1ccc(Oc2nc(C)cc(C)c2S(=O)(=O)c2ccc(C)cc2)cc1	-1	0	23	0	·	·
O=C1[C@H]2[C@@H](c3ccc(Cl)cc3)N3C(=O)N(c4cccc(Cl)c4)C(=O)[C@@]3(Cc3ccccc3)[C@H]2C(=O)N1C1CCCCC1	-2	8.2*	94*	0	-10	0
O=C(c1ccc2oc(CCc3ccccc3)nc2c1)N1CCC(O)CC1	5	2	-8	0	·	·
Clc1ccc(Cn2cnc3ccccc32)cc1	-7	2	0	0	·	·
CCCn1cnc2c(SCc3ccc(Cl)cc3)nc(N)nc21	1	9.8*	0	0	45*	25*
CCOP(=O)(Nc1cccc2oc(=O)c3ccccc3c12)OCC	-5	7.8*	-16	-29	25*	18*
O=C(Cn1nc(-c2ccc(N3CCOCC3)c([N+](=O)[O-])c2)c2ccccc2c1=O)N1CCCCC1	4	8.3*	-7	0	38*	14*
Cc1c(C(=O)NCC2CCCO2)sc2nc(-c3ccc(F)cc3)cn12 (stereo unspecified)	1	17*	-4	0	61*	21*
O=C(Nc1ccc2c(c1)OCO2)c1ccc(Br)s1	6	20*	8	0	108*	38*
CCc1cccc(C)c1NC(=O)C1CC=CCC1C(=O)O (stereo unspecified)	-1	2	0	0	·	·
CCOc1ccc(-c2nc(CCl)cs2)cc1	6	7.6*	10	0	114*	37*
CCCCCCNc1nc(NCc2ccco2)nc(OCC)n1	-3	0	20	0	·	·
Cn1ccc2cc(OCc3ccccc3)ccc21	4	6	16	0	·	·
CC(C)C[C@H]1COc2cccc(N3CCC[C@@H]3CO)c2S(=O)(=O)N1	-2	·	-10	0	·	·
Cc1ccc(C(=O)/C=C/c2ccc(-c3ccc(C)cc3)o2)cc1	6	4	9	0	·	·
SMILES	SMARCA2 activ	GAA850 FXN act	FAS-TE inh	KLK7 zymogen act	GAA30 counter	GAA850 confirm
Cc1ccc(NCC(=O)N/N=C\C(Br)=C\c2ccccc2)cc1	-1	13*	2	0	15	11*
Cc1nc2sc3c(c2c(=N)n1N)CCCC3	0	-1	-2	0	·	·
O=C(CN1CCN(Cc2ccc(F)cc2)CC1)NCc1ccccc1	-1	-1	-3	0	·	·
CC(CC(=O)c1cccs1)CC(=O)c1cccs1	6	6	-4	0	·	·
O=c1c2ccccc2oc2ccc(NCCCn3ccnc3)cc12	5	4	-10	2	·	·
CC1=C(C(=O)N2CCOCC2)CC(CC(=O)NCc2cccc3ccccc23)C(=O)N1Cc1ccc(F)cc1 (stereo unspecified)	-5	2	1	-1	·	·
CC(C)(C)c1ccc(/C=C/C(=O)Nc2nncs2)cc1	0	7.6*	-3	-1	108*	39*
COc1cc(/C=N/NC(=O)c2sc(N)c(C#N)c2C)ccc1O	1	11*	-6	0	-13	44*
O=C(O)c1ccc(N/N=C/C(Br)=C/c2ccccc2)cc1	0	10.0*	1	0	82*	36*
C=CCNc1nc(SCC=C)nc2ccsc12	3	7.9*	3	1	21	9.7*
CN(C)S(=O)(=O)c1ccc(N2CCCC2)c(C(=O)NC(c2ccccc2)c2ccccc2)c1	1	-2	31	-1	·	·
COC(=O)c1c(-c2ccc(F)cc2)csc1NC(=O)c1ccco1	8	9.6*	9	0	91*	38*
CC(C)(C)C(=O)Cn1ncc(Cl)c(Cl)c1=O	-12	9.0*	-9	1	6	6
COc1cccc(/C=C2\SC(=S)N(CCC(=O)NC3C=CS(=O)(=O)C3)C2=O)c1 (stereo unspecified)	2	10*	0	0	30*	14*
COc1cccc(C(=O)Nc2cc3c(cc2Cl)OCCCO3)c1	4	7.9*	8	-1	101*	32*
CC(C)(C)NC(=O)C(=O)N/N=C/c1cccs1	2	6	-6	0	·	·
O=C(NC(=S)NC1CCCCCC1)c1cncc(Br)c1	3	8.3*	9	0	95*	33*
Cc1nnc(C)n1/N=C/c1ccccn1	0	1	-8	0	·	·
